Legend:
[1] = system: LEGO organoid PTCC (PTEN-/-; TP53-/-; CDKN2A-/-; CDKN2B-/-); assay: bioluminescence (viable cell) signal fold change after vs before treatment, normalised to DMSO (ratio); higher = more tumour cell growth / less inhibition; settings: 10 µM; treatment time 6 days
Method: (§1)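 Luc2-labelled iPSC-derived glioblastoma-like organoids (LEGOs, genotypes PT = PTEN-/-;TP53-/-, PTCC = plus CDKN2A/B-/-, PTN = plus NF1-/-) were treated with 10 uM drug for 6 days (applied every other day) at 37 C. Bioluminescence imaging was done before treatment and 2 days after the last dose. BLI signals were normalised to the DMSO control on the same day and then to the pre-treatment signal (N=3).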

[2] = system: LEGO organoid PTN (PTEN-/-; TP53-/-; NF1-/-); assay: as above; settings: 10 µM; treatment time 6 days
Method: as §1

SMILES	bioluminescence [1]	bioluminescence [2]
COC(=O)C1=C(C)NC(C)=C(C(=O)OCCN(C)Cc2ccccc2)C1c1cccc([N+](=O)[O-])c1.Cl (stereo unspecified) [Nicardipine hydrochloride]	1.19	1.14
Cl.Clc1cccc(Cl)c1NC1=NCCN1 [Clonidine hydrochloride]	1.29	0.76
CN(C)CCCN1c2ccccc2CCc2ccccc21.Cl [Imipramine hydrochloride]	0.82	0.961
CC/C(=C(\c1ccccc1)c1ccc(OCCN(C)C)cc1)c1ccccc1 [Tamoxifen]	0.468	0.103
CC[C@@]1(O)C(=O)OCc2c1cc1n(c2=O)Cc2cc3c(CN(C)C)c(O)ccc3nc2-1.Cl [Topotecan hydrochloride]	0.236	0.171
CN1C(C(=O)Nc2ccccn2)=C(O)c2ccccc2S1(=O)=O [Piroxicam]	1.65	1.14
CNCCCC1c2ccccc2C=Cc2ccccc21.Cl [Protriptyline hydrochloride]	0.571	1.14
NNC(=O)c1ccncc1 [Isoniazid]	0.847	1.06
